Laboratory results from ChEMBL document CHEMBL1961873, “Compounds: GSK PKIS; Assays: Nanosyn kinase panel” (2012).

Experiments:
[1] = biological target: T1, Serine/threonine-protein kinase D2 (Homo sapiens) (UniProt Q9BZL6); conditions: at 1 µM;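 note: mean value of PRKD2 inhibition, from the GSK PKIS screening panel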
T1 sequence (whole entry): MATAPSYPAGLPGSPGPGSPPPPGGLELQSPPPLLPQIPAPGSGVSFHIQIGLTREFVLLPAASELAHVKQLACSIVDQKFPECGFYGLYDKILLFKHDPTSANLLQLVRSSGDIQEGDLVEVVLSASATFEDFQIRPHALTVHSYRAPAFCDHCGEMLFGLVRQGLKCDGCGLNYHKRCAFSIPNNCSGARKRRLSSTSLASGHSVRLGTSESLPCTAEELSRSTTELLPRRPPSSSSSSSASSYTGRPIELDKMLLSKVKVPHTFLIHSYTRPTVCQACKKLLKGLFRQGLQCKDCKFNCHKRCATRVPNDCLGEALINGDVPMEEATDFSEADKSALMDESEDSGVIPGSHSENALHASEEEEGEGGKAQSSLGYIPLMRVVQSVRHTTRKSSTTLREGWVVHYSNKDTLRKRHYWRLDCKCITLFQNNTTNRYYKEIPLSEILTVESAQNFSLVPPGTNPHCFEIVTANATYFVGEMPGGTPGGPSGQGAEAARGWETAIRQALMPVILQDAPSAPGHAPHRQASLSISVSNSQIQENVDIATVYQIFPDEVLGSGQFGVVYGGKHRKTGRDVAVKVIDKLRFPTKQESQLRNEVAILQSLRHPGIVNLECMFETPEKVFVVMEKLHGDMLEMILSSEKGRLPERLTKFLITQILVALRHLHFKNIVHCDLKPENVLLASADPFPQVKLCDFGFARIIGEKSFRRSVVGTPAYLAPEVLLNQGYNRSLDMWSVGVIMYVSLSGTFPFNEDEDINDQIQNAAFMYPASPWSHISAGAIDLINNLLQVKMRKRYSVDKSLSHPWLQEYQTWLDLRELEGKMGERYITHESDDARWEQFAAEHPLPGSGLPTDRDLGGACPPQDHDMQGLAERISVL

[2] = biological target: T2, Serine/threonine-protein kinase D3 (Homo sapiens) (UniProt O94806); conditions: at 0.1 µM
T2 sequence (whole entry): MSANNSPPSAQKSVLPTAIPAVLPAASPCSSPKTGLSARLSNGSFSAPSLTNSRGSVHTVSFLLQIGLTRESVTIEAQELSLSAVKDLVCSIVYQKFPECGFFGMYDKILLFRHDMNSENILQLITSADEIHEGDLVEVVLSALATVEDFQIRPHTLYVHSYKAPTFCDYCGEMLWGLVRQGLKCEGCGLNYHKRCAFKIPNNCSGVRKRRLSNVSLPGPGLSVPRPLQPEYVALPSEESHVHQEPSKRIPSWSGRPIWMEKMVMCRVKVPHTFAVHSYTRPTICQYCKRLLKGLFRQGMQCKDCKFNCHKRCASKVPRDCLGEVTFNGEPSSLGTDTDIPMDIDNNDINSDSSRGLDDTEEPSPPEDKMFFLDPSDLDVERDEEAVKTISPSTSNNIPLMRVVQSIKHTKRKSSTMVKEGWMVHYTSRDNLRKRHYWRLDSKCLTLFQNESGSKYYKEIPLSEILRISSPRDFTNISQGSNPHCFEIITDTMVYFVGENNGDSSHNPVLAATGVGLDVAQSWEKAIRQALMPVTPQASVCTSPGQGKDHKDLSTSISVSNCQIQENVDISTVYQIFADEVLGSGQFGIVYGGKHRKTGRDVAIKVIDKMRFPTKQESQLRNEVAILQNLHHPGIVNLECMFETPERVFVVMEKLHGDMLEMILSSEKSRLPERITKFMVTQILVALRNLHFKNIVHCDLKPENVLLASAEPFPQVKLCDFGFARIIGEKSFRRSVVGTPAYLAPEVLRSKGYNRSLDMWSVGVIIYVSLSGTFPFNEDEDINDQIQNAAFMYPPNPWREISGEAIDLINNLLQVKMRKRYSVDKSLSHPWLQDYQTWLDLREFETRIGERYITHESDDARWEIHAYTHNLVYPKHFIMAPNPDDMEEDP

[3] = biological target: T2, Serine/threonine-protein kinase D3 (Homo sapiens); conditions: at 1 µM
[4] = biological target: T3, cGMP-dependent protein kinase 1 (Homo sapiens) (UniProt Q13976); conditions: at 0.1 µM
T3 sequence (whole entry): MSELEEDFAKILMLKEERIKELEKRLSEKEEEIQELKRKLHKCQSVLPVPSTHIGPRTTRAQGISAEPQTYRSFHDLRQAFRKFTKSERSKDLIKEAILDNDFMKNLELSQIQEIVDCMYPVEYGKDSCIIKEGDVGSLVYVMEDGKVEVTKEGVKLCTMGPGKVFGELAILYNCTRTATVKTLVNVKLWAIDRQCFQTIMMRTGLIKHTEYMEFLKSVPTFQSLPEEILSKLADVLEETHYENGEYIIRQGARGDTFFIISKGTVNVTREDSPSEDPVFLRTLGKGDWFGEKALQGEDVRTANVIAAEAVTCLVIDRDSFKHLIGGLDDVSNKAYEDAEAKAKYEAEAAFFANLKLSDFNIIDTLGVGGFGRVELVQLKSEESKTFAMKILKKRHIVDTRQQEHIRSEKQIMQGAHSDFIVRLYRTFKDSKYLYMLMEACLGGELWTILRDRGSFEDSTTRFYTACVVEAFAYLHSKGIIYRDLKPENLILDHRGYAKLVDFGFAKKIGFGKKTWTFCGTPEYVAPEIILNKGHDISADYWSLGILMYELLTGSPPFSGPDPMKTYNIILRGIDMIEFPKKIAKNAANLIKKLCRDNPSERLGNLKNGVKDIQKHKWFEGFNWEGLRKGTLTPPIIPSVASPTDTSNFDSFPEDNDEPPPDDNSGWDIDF

[5] = biological target: T3, cGMP-dependent protein kinase 1 (Homo sapiens); conditions: at 1 µM
[6] = biological target: T4, cGMP-dependent protein kinase 2 (Homo sapiens) (UniProt Q13237); conditions: at 0.1 µM
T4 sequence (whole entry): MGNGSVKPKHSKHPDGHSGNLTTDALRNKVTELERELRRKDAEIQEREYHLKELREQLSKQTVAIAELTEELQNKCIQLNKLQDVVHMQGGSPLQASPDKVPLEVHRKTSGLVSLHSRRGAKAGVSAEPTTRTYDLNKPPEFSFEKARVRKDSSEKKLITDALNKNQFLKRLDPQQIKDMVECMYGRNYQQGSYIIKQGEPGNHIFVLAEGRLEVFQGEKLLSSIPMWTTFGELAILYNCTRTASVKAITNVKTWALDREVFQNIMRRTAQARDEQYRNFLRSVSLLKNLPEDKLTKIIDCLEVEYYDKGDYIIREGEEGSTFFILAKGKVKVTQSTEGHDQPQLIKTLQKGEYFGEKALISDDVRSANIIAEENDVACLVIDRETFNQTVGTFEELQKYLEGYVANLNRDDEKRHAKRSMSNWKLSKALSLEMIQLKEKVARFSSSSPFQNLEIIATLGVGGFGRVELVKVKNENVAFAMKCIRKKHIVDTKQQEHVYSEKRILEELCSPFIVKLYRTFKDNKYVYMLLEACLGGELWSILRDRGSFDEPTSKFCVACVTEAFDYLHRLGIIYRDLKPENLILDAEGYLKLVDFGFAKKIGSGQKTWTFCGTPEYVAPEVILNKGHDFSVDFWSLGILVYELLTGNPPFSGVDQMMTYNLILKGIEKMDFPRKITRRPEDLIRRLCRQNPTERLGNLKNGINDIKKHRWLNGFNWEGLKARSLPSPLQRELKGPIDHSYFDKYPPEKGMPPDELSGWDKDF

[7] = biological target: T4, cGMP-dependent protein kinase 2 (Homo sapiens); conditions: at 1 µM
[8] = biological target: T5, cAMP-dependent protein kinase catalytic subunit PRKX (Homo sapiens) (UniProt P51817); conditions: at 0.1 µM
T5 sequence (whole entry): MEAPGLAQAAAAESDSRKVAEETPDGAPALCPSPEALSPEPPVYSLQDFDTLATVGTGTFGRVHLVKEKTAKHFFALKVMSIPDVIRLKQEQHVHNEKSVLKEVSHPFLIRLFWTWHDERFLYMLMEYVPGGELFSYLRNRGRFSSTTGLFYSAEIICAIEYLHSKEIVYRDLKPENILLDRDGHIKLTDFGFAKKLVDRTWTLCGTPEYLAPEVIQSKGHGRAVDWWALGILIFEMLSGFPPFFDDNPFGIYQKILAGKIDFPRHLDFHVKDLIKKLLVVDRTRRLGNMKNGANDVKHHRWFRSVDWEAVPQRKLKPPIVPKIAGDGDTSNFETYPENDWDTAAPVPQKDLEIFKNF

[9] = biological target: T5, cAMP-dependent protein kinase catalytic subunit PRKX (Homo sapiens); conditions: at 1 µM
[10] = biological target: Rho-associated protein kinase 1 (Homo sapiens) (UniProt Q13464); conditions: at 0.1 µM
[11] = biological target: Rho-associated protein kinase 1 (Homo sapiens) (UniProt Q13464); conditions: at 1 µM
[12] = biological target: Rho-associated protein kinase 2 (Homo sapiens) (UniProt O75116); conditions: at 0.1 µM
[13] = biological target: Rho-associated protein kinase 2 (Homo sapiens) (UniProt O75116); conditions: at 1 µM
[14] = biological target: Ribosomal protein S6 kinase alpha-1 (Homo sapiens) (UniProt Q15418); conditions: at 0.1 µM
[15] = biological target: Ribosomal protein S6 kinase alpha-1 (Homo sapiens) (UniProt Q15418); conditions: at 1 µM
[16] = biological target: Ribosomal protein S6 kinase alpha-3 (Homo sapiens) (UniProt P51812); conditions: at 0.1 µM
[17] = biological target: Ribosomal protein S6 kinase alpha-3 (Homo sapiens) (UniProt P51812); conditions: at 1 µM
[18] = biological target: Ribosomal protein S6 kinase alpha-2 (Homo sapiens) (UniProt Q15349); conditions: at 0.1 µM
[19] = biological target: Ribosomal protein S6 kinase alpha-2 (Homo sapiens) (UniProt Q15349); conditions: at 1 µM
[20] = biological target: Ribosomal protein S6 kinase alpha-6 (Homo sapiens) (UniProt Q9UK32); conditions: at 0.1 µM;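 note: reported value is the mean inhibition of RSK4, from the GSK PKIS kinase inhibitor screen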
Chain of Ribosomal protein S6 kinase alpha-6 (Homo sapiens) (Q9UK32 whole entry): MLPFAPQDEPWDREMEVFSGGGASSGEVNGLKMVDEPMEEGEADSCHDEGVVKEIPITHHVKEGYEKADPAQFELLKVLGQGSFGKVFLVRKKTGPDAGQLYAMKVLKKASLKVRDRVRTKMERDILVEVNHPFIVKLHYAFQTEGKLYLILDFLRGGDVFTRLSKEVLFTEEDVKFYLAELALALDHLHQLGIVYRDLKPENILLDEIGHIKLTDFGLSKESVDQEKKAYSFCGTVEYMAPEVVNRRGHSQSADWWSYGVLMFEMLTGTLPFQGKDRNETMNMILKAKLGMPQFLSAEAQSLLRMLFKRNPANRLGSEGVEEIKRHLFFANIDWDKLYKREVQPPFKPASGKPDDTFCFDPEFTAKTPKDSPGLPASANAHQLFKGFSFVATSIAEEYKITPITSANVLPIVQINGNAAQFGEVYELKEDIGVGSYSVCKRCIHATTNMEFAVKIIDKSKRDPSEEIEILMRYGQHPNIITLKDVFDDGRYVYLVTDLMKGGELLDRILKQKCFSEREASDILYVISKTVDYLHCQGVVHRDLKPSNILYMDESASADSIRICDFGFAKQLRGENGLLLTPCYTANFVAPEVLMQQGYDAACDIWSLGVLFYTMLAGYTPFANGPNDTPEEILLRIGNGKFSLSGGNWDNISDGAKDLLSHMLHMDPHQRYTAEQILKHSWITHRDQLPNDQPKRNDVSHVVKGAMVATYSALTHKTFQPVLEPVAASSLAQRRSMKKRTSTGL

Chain of Rho-associated protein kinase 2 (Homo sapiens) (O75116 whole entry, looked up): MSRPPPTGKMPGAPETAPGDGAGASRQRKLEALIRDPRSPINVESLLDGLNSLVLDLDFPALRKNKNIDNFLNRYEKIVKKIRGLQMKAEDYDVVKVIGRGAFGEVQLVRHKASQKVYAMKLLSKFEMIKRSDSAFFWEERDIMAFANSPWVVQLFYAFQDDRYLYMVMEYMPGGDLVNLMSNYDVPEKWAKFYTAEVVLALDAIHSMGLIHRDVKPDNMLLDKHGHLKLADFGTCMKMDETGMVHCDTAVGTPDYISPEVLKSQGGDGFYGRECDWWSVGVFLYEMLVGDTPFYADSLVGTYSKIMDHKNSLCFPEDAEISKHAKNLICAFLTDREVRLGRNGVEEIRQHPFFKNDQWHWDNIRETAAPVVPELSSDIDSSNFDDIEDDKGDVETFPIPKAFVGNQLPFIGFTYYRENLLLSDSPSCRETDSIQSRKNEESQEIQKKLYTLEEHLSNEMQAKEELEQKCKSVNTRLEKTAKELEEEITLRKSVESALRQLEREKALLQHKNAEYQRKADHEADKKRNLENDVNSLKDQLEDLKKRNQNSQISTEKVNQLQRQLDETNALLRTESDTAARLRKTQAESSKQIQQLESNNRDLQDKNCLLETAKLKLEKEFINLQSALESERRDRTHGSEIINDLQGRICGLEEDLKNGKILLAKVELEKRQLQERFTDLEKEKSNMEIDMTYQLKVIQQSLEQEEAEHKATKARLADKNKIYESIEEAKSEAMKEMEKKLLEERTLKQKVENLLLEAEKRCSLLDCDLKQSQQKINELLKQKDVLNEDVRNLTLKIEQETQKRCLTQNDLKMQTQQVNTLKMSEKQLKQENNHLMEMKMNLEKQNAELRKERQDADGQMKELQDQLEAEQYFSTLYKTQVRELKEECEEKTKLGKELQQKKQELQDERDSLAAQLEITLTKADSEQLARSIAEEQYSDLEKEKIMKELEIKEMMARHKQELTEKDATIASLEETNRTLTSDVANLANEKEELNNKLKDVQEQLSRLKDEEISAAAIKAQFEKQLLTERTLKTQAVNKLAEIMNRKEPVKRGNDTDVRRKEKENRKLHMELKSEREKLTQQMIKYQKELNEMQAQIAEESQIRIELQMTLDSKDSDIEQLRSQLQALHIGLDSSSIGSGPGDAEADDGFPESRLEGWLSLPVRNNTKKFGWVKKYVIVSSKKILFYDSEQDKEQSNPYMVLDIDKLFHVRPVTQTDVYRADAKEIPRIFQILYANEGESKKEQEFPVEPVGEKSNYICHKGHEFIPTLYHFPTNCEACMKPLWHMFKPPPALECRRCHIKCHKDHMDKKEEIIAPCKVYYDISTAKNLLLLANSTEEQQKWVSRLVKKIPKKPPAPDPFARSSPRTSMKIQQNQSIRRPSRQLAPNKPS
Chain of Ribosomal protein S6 kinase alpha-1 (Homo sapiens) (Q15418 whole entry): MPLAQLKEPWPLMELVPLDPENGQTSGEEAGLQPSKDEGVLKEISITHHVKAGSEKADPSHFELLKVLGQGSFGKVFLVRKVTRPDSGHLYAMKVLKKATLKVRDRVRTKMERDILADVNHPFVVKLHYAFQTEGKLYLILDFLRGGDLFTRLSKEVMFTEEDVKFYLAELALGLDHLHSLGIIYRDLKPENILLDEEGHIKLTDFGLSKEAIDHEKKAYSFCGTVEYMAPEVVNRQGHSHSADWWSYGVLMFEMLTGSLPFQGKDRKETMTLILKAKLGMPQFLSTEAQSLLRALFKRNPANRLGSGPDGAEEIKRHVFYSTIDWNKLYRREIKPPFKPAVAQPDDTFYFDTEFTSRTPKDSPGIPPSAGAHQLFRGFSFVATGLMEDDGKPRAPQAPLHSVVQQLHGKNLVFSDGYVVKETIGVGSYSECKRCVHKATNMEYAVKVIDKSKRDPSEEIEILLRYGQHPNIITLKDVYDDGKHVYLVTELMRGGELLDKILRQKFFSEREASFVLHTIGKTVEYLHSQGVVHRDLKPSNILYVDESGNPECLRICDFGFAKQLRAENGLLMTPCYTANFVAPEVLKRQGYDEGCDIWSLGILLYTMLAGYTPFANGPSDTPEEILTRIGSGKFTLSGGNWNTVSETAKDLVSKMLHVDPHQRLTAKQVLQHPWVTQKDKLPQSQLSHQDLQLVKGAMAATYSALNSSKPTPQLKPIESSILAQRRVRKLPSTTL
Chain of Rho-associated protein kinase 1 (Homo sapiens) (Q13464 2-1354 limits assumed): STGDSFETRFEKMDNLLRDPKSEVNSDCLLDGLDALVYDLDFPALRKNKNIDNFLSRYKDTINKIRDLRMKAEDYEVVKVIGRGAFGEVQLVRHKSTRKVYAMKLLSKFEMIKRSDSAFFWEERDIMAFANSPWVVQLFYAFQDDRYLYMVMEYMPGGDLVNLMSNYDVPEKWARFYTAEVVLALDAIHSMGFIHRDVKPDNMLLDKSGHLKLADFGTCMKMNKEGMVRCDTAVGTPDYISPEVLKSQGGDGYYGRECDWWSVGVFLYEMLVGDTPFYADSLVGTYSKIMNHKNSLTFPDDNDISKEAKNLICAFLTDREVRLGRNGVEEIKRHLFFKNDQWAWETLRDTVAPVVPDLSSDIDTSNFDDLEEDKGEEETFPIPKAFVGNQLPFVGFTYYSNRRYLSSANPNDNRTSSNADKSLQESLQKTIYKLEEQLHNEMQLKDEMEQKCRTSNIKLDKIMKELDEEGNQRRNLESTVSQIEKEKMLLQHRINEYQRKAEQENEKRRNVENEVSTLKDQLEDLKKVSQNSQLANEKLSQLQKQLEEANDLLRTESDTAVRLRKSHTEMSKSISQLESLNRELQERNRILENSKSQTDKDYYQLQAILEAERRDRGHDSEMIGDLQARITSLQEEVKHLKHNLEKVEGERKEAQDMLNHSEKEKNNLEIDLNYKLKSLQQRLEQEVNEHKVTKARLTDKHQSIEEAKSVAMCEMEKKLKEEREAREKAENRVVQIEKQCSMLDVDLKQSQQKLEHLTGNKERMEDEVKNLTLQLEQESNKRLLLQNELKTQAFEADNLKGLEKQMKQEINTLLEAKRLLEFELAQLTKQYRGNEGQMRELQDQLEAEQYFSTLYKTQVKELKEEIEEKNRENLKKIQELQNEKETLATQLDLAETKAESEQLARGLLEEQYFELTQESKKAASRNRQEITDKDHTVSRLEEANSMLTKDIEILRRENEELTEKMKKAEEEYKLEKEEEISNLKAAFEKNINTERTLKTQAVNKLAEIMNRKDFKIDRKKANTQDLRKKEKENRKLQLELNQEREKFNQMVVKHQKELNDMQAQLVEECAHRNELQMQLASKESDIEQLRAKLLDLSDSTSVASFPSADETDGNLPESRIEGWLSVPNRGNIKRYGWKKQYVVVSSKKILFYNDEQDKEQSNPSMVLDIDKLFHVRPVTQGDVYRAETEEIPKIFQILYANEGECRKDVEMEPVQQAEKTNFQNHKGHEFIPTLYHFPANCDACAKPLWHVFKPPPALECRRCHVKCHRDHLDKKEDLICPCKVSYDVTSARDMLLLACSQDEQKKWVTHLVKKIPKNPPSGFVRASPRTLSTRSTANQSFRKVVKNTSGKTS
Chain of Ribosomal protein S6 kinase alpha-3 (Homo sapiens) (P51812 whole entry): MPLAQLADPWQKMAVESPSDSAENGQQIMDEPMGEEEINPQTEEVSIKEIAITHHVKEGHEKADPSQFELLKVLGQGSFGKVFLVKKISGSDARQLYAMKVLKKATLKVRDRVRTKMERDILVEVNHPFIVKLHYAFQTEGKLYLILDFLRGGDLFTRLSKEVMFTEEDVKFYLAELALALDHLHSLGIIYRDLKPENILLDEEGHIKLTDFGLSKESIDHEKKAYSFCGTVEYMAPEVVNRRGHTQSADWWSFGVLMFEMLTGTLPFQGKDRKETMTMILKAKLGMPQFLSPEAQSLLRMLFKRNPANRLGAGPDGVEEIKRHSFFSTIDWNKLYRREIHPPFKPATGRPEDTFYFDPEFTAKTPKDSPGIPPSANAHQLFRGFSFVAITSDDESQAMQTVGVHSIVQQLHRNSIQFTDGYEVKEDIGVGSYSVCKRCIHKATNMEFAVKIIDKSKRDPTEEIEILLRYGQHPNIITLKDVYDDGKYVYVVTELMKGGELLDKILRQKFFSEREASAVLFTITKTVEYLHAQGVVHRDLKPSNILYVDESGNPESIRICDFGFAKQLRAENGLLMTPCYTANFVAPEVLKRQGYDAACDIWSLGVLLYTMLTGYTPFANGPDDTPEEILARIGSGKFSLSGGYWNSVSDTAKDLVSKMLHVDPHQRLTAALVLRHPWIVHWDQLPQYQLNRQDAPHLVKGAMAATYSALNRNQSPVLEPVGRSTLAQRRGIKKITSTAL

Compound | inhibition [1] [%] | inhibition [2] [%] | inhibition [3] [%] | inhibition [4] [%] | inhibition [5] [%] | inhibition [6] [%] | inhibition [7] [%] | inhibition [8] [%] | inhibition [9] [%] | inhibition [10] [%] | inhibition [11] [%] | inhibition [12] [%] | inhibition [13] [%] | inhibition [14] [%] | inhibition [15] [%] | inhibition [16] [%] | inhibition [17] [%] | inhibition [18] [%] | inhibition [19] [%] | inhibition [20] [%]
COc1cc(Nc2nccc(-c3cnn4ncccc34)n2)cc(OC)c1 | 15.9 | -0.68 | 19.6 | 12.2 | 57.2 | 3.45 | 24.4 | 0.67 | 0.29 | 0.75 | 8.16 | 2.33 | 15 | 1.35 | 3.27 | 1.72 | 4.75 | 1.42 | 5.35 | 0.97
Nc1ccc(C#Cc2cncnc2Nc2ccc(OCc3cccc(F)c3)c(Cl)c2)cc1 | 2.21 | 2.59 | 2.64 | 3.04 | 1.31 | 2.28 | 0.99 | 1.33 | 1.72 | 0.74 | 2.72 | 1.93 | 1.92 | 1.19 | 1.59 | 0.98 | 1.75 | 1.56 | 3.21 | 0.9
CCCN1CCCC(c2ccc(Nc3nc(Nc4cc(F)ccc4C(N)=O)c4cc[nH]c4n3)c(OC)c2)C1 (stereo not given) | 81.1 | 19.6 | 72.7 | 7.1 | 32.9 | 4.78 | 26.3 | 0.44 | 0.52 | 22.5 | 67.7 | 27.2 | 71.3 | 35.1 | 72.5 | 22.6 | 40.2 | 9.15 | 38 | 19.7
